Only some compounds are listed: those with a hit (about 4.3% of all), similar ones and a draw of the others.
MITF TRPM1 HTS = activators of MITF-driven TRPM1 promoter reporter, primary screen, cell-based, SK-MEL-5, luciferase, single point; SK-MEL-5 TRPM1-promoter luciferase, 24 h; % of positive control, neutral wells = 0; activation, % at 12.5 µM; 300,000 tested, 0.75% active;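 active means mean activation of at least 80% with every replicate also reaching 80%; inconclusive means mean reaches 80% but some replicate falls short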
esBAF inh = Bmi1 luciferase reporter increase in mESCs, primary screen, esBAF inhibitor project, mouse ES cells, Bmi1 luciferase knock-in, single point. 24 h; 100% = twice the neutral-well signal. reporter increase, % at 12.5 µM. 350,000 tested, 2% active. AID 602393, 2012; in the data active means activation above about 40%; inconclusive means no clear call, values can overlap the other calls;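 further: a rise in the Bmi1 reporter signal indicates esBAF inhibition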
FGF22 binding = binders of human FGF22 protein, primary screen, FGF22 synaptogenesis inhibitor project, biophysical, thermal shift, single point | AID 651658, 2012 | activity (Tm shift, normalised), % at 9.99 µM | 340,000 tested, 1.5% active | recombinant FGF22 thermal shift, SYPRO orange fluorescence; percent of sucrose octasulfate shift, DMSO zero | Fibroblast growth factor 22 (Homo sapiens), Q9HCT0;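 active means mean Tm shift, scaled 0 neutral to 100 positive control, at about 1.3% or above, every replicate too, limit read from the data; inconclusive means no clear call, values can overlap the other calls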
Target sequence (Q9HCT0 whole entry, looked up): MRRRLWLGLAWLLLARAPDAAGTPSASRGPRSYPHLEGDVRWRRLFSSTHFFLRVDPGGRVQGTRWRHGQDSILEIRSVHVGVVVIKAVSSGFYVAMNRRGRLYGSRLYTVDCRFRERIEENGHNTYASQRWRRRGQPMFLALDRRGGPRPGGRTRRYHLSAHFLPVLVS
SMARCA2 activ = SMARCA2 (BRM) function activators, primary screen, cell-based, luminescence, high throughput. activation, % at 9.1 µM. AID 652017, 2013. 370,000 tested, 1% active. MG213 cells, MMTV-luciferase reporter, dexamethasone, overnight; in the data active means activation above about 7.8%
AF4-AF9 inh = inhibitors of AF4 peptide binding to AF9, primary screen, biochemical, AlphaScreen, biotin-AF4 peptide, FLAG-AF9, single point; Protein AF-9 (Homo sapiens), P42568; inhibition, % at 10 µM; 350,000 tested, 0.47% active;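 active means every replicate reaching a set inhibition limit, whatever the replicate mean, cut at about 25% in these data; inconclusive means mean inhibition reaches that limit but some replicates miss it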
Wnt act = Wnt/beta-catenin pathway activators, primary screen, cell-based, plate reader, single point; Wnt/beta-catenin reporter cell assay, activator; activation, % at 9.35 µM; 300,000 tested, 1.2% active; AID 743398, 2014; in the data active means activation above about 30%, passing the limit was not always enough; inconclusive means no clear call, values can overlap the other calls
A number is an active result; . = inactive; ? = inconclusive; / = no result shown.

SMILES	MITF TRPM1 HTS	esBAF inh	FGF22 binding	SMARCA2 activ	AF4-AF9 inh	Wnt act
COc1ccccc1NC(=O)N[C@@H]1C=C[C@H](CC(=O)NCc2ccc(Cl)c(Cl)c2)O[C@H]1CO	/	.	.	/	.	/
Cn1cc(CNC(=O)c2cc(COc3ccc4c(c3)CCCC4)on2)cn1	.	.	.	.	.	.
COc1cccc(NC(=O)N(C)C[C@H]2OCc3ccccc3-c3c(n(C)c4ccccc34)C(=O)N([C@@H](C)CO)C[C@H]2C)c1	/	.	.	/	.	/
O=C(Nc1cccc(S(=O)(=O)N2CCCC2)c1)c1cccc(S(=O)(=O)N2CCOCC2)c1	.	.	.	.	26	.
COc1ccc(-c2csc(Nc3ccc(S(=O)(=O)Nc4cc(OC)nc(OC)n4)cc3)n2)cc1	.	/	/	.	/	/
Fc1ccccc1-c1nc(-c2cnccc2C(F)(F)F)no1	.	.	.	.	.	.
Cc1ccc(NS(=O)(=O)c2cc(NC(=O)c3ccc4c(c3)NC(=O)CS4)ccc2Cl)c(C)c1	.	/	43.1	.	.	/
CCC(Sc1nc(C)cc(C)n1)C(=O)Nc1cc(C)on1 (stereo unspecified)	.	/	44	.	.	.
COCCn1c(C)cc(/C=C2/SC(=O)N(C(C)C(=O)OC)C2=O)c1C (stereo unspecified)	97.1	66.0	.	.	.	.
OC[C@@H]1Nc2ccc(C#Cc3ccc(F)cc3)cc2[C@H]2NCC[C@@H]12	/	/	/	/	.	/
O=C(C[C@H]1C=C[C@H](NS(=O)(=O)c2ccc(F)cc2)[C@@H](CO)O1)NCc1ccncn1	/	.	.	/	.	/
Cn1c(-c2ccccn2)[n+](C)c2ccccc21	.	.	43	.	.	.
COc1cc(NC(=O)c2cc3nc(C)cc(C)n3n2)c(OC)cc1Cl	99.9	52.2	/	.	/	/
C(=Cc1c[nH]c2ccccc12)c1ccc2ccccc2n1	.	.	.	.	.	.
CC(=O)c1cccc(S(=O)(=O)Nc2cccc(S(=O)(=O)NC3=NCCC3)c2)c1	.	/	.	10.2	.	.
Cc1c(N)cccc1-n1cnnn1	.	/	.	.	.	.
COC(=O)c1cc(NC(C)=O)ccc1N1CCOCC1	.	/	43.0	.	.	.
Cc1ccc(CNS(=O)(=O)c2ccc([N+](=O)[O-])cc2)cc1	.	.	.	.	.	.
Cn1ccsc1=NC(=O)c1ccc(Cl)cc1	.	/	.	.	.	.
C#CCOCCOCCOCCNc1nc(N2CCN(C(=O)C(Cc3ccc(O)cc3)n3cc(C(N)C(C)CC)nn3)CC2)nc(N2CCN(C(=O)C(Cc3ccc(O)cc3)n3cc(C(N)C(C)CC)nn3)CC2)n1 (stereo unspecified)	.	.	.	.	.	.
CC1CCC2(CC1)NC(=O)N(NC(=O)c1cccs1)C2=O (stereo unspecified)	.	.	.	.	.	.
Cc1cc(N2CCOCC2)nc2ccc(NC(=O)CCC(=O)N3CCN(c4ccc(F)cc4)CC3)cc12	.	.	.	.	.	.
O=c1c2ccccc2nc2c3ccccc3cnn12	.	74	.	.	.	.
O=C(NCCc1ccccc1)c1cccc(Br)c1	/	53	.	.	.	.
C/C(=N\OC(=O)c1cccc(C(F)(F)F)c1)c1sc(-c2ccccc2)nc1C	?	77	/	.	/	/
SMILES	MITF TRPM1 HTS	esBAF inh	FGF22 binding	SMARCA2 activ	AF4-AF9 inh	Wnt act
CCNC(=O)C[C@@H]1CC[C@H]2[C@@H](COc3ccc(NC(=O)Nc4ccccc4Cl)cc3C(=O)N2C)O1	/	.	.	/	.	/
COc1ccc(/C=N/N=C2/SCC(=O)N2Cc2ccccc2)cc1	/	/	.	.	.	56
O=C(CC(CC(=O)c1ccccc1)c1ccccn1)c1ccccc1	.	.	44.1	.	.	.
CCc1nnc(NC(=O)C23CC4CC(CC(C4)C2)C3)s1	.	55.6	.	.	.	.
C/C=C/c1ccc([C@@H]2[C@@H](CO)N(C(C)=O)[C@H]2CN(CC)C(=O)CC)cc1	/	.	/	/	/	/
O=C(CCN1CCCCC1)N[C@H]1CC[C@@H](CCNS(=O)(=O)c2ccc(Cl)cc2)O[C@@H]1CO	/	.	.	/	.	/
O=C(Nc1ccccn1)c1ccccc1	82	.	.	.	.	.
C[C@H](CO)N1C[C@H](C)[C@H](CN(C)S(=O)(=O)c2cn(C)cn2)Oc2c(NC(=O)Nc3ccc4c(c3)OCO4)cccc2C1=O	/	.	.	/	.	/
Cc1ccc(NC(=O)c2cnn(-c3ccccc3)c2NC(=O)c2ccco2)cc1C	.	55	/	/	/	.
c1ccc2c(-c3nc4ccccc4[nH]3)cccc2c1	/	/	.	.	.	.
Cc1cc2sc(NC(=O)c3ccco3)nc2cc1Cl	/	.	.	.	.	30
CC(C)NC(=O)N(C)C[C@@H]1Oc2c(NC(=O)c3ccncc3)cccc2C(=O)N([C@H](C)CO)C[C@@H]1C	/	.	.	/	.	/
COc1ccc(-n2c(SCC(=O)NNC(=S)Nc3ccc(C)cc3)nnc2-c2ccccc2)cc1	/	/	/	.	/	/
O=C(c1ccc(Cn2cc(Cl)cn2)o1)N1CCN(Cc2ccc3c(c2)OCO3)CC1	.	.	/	/	/	.
Cc1nc2ccc(S(=O)(=O)Nc3cc(-c4nc5cccnc5s4)ccc3C)cc2s1	/	61	.	.	.	.
COc1ccc(-c2cc(CS(=O)(=O)c3ccccc3)on2)cc1	?	?	.	.	.	.
CCOC(=O)[C@]12CCC=C1N(Cc1ccco1)C(=O)[C@H](CC(=O)NCc1ccc(C)o1)C2	/	/	43	.	.	.
Cc1cccc(N2CC(C(=O)NC3CCCCCC3)CC2=O)c1C (stereo unspecified)	.	.	.	.	.	368.4
COc1ccc(NC(=O)CSc2ccccc2)c(OC)c1	.	56	/	.	/	/
CC(C)(C)C(=O)NC1CCCCN(Cc2cccc(C(F)(F)F)c2)C1=O (stereo unspecified)	/	/	/	.	/	/
Cc1c(/C=N\NC(=O)c2c[nH]c3ccccc23)cnn1C	.	/	44	.	.	.
COc1ccccc1S(=O)(=O)N[C@@H]1CC[C@H](CCNC(=O)C2CCCCC2)O[C@@H]1CO	/	.	.	/	.	/
O=C(c1cc(=O)c2ccccc2o1)N1CCN(c2cccc(Cl)c2)CC1	.	/	43	.	.	.
